Results on ten compounds are retold here after PubChem BioAssay (NCI).

Compounds without any hit were thinned out: in the full panel of roughly 79,000, 15% have a hit. Unmarked numbers belong to inactive results. Activity calls are given as the source filed them. Rule as the data show it: active = growth inhibition above about 70%; inactive = the rest.

The nature of assay [1]: NCI Yeast Anticancer Drug Screen. Data for the rad50 strain (AID 155).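 Also: 0% = growth of vehicle-only cultures of the same strain.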 Particulars: S. cerevisiae rad50 strain growth inhibition, active compounds read high. The method in brief: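 Inhibition values express reduced yeast growth in compound-treated cultures relative to vehicle-treated controls.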
A short description of assay [2]: NCI Yeast Anticancer Drug Screen. Data for the mec2-1 strain (AID 157). Particulars: S. cerevisiae mec2-1 strain, active compounds read high. The method, boiled down: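 Test agents were screened against the mec2-1 yeast strain, with defined DNA repair or cell cycle alteration. Growth was scored as inhibition against vehicle-only controls.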
A short description of assay [3]: NCI Yeast Anticancer Drug Screen. Data for the sgs1 mgt1 strain (AID 161).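 Also: 0% = growth of cultures given vehicle only.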 Particulars: S. cerevisiae sgs1 mgt1 strain, active compounds read high. The method, boiled down:
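Inhibition of yeast growth, normalised to vehicle-treated controls, is reported for a strain bearing genetic alterations in DNA damage repair.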

Assay [4] can be described thus: NCI Yeast Anticancer Drug Screen. Data for the cln2 rad14 strain (AID 165).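 Also: 0% = growth equal to vehicle treated cultures.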 Particulars: S. cerevisiae cln2 rad14 strain, active compounds read high. The method in brief: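 Growth of compound-exposed yeast (cln2 rad14 genotype) measured and expressed as inhibition relative to vehicle.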
Assay [5] is described as follows: NCI Yeast Anticancer Drug Screen. Data for the bub3 strain (AID 167). Conditions: S. cerevisiae bub3 mutant strain, active compounds read high. The method, boiled down:
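Steps: expose the mutant yeast strain to compound; grow alongside vehicle-treated cultures; measure growth; express inhibition against the vehicle cultures.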

Assay [6] is described as follows: NCI Yeast Anticancer Drug Screen. Data for the mlh1 rad18 strain (AID 175). Particulars: S. cerevisiae mlh1 rad18 strain growth inhibition, active compounds read high. The method, boiled down: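 In this whole-cell yeast screen, a strain with altered DNA damage repair is challenged with compound, and its growth is measured against matched vehicle-treated controls.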
Setting [7] is: at 5.0 µM (retest, dose inferred, filed as 0.5).
Setting [8] is: at 50.0 µM (retest, dose inferred, filed as 5.0).

Take `Cc1cc(C(O)(c2cc(C)c(O)c(C(=O)O)c2)c2cc(C)c(O)c(C(=O)O)c2)cc(C(=O)O)c1O`: the growth inhibition is 2% in assay [1] (setting [7]); -5% in assay [1] (setting [8]); 12.4% in assay [1] (at 50.0 µM); 2% in assay [2] (setting [7]); -11% in assay [2] (setting [8]); -18% in assay [2] (at 50.0 µM). Moreover, the growth inhibition in assay [3] (setting [7]) was 0%; in assay [3] (setting [8]) it was 1%; in assay [3] (at 50.0 µM), 5.35%; in assay [4] (setting [7]), 6%; in assay [4] (setting [8]), -5%; in assay [4] (at 50.0 µM), 21.9%. For the same compound, the growth inhibition in assay [5] (setting [7]) was -43%; in assay [5] (setting [8]), -3%; in assay [5] (at 50.0 µM) it was -11.7%; in assay [6] (setting [7]) it was 2%; in assay [6] (setting [8]), -9%; in assay [6] (at 50.0 µM), 10.3%.

`C=C(C)C1CC/C(C)=C/CCC2(C)OC2CC/C(CO)=C\C1O` (stereo not given): the growth inhibition is 52% in assay [1] (setting [7]); 89% (active) in assay [1] (setting [8]); 91.1% (active) in assay [1] (at 50.0 µM); 80% (active) in assay [2] (setting [7]); 96% (active) in assay [2] (setting [8]); 93% (active) in assay [2] (at 50.0 µM). The growth inhibition in assay [3] (setting [7]) is 41%; in assay [3] (setting [8]), 95% (active); in assay [3] (at 50.0 µM) it was 93% (active); in assay [4] (setting [7]), 48%; in assay [4] (setting [8]), 85% (active); in assay [4] (at 50.0 µM), 91.7% (active). The growth inhibition in assay [5] (setting [7]) was 90% (active); in assay [5] (setting [8]) it was 94% (active); in assay [5] (at 50.0 µM), 91.8% (active); in assay [6] (setting [7]) it was 87% (active); in assay [6] (setting [8]), 96% (active); in assay [6] (at 50.0 µM), 91.5% (active).

On to `O=C1OC(=O)C2C1C1C(c3ccccc3)=C(c3ccccc3)C2(O)C2C(=O)OC(=O)C12` (stereo not given), for which the growth inhibition in assay [1] (setting [7]) was 25%; in assay [1] (setting [8]), 25%; in assay [1] (at 50.0 µM), 76.2% (active); in assay [2] (setting [7]), 7%; in assay [2] (setting [8]), 7%; in assay [2] (at 50.0 µM), 81% (active). Moreover, the growth inhibition was 16% in assay [3] (setting [7]); 16% in assay [3] (setting [8]); 69.7% in assay [3] (at 50.0 µM); 17% in assay [4] (setting [7]); 17% in assay [4] (setting [8]); 52.5% in assay [4] (at 50.0 µM). The growth inhibition was 4% in assay [5] (setting [7]); 4% in assay [5] (setting [8]); 74% (active) in assay [5] (at 50.0 µM); 18% in assay [6] (setting [7]); 18% in assay [6] (setting [8]); 29.7% in assay [6] (at 50.0 µM).

Regarding `O=C(Nc1ccccc1)ON=C1CCCCC1`, the growth inhibition was 3% in assay [1] (setting [7]); 75% (active) in assay [1] (setting [8]); 80% (active) in assay [1] (at 50.0 µM); -31% in assay [2] (setting [7]); 36% in assay [2] (setting [8]); 63.6% in assay [2] (at 50.0 µM). For the same compound, the growth inhibition in assay [3] (setting [7]) was 3%; in assay [3] (setting [8]) it was 68%; in assay [3] (at 50.0 µM), 94.2% (active); in assay [4] (setting [7]) it was 6%; in assay [4] (setting [8]), 27%; in assay [4] (at 50.0 µM), 61.8%. Besides, the growth inhibition was 50% in assay [5] (setting [7]); 44% in assay [5] (setting [8]); 77.2% (active) in assay [5] (at 50.0 µM); 5% in assay [6] (setting [7]); 62% in assay [6] (setting [8]); 89.6% (active) in assay [6] (at 50.0 µM).

`C=C1C[C@H]2C=Nc3cc(OCCCOc4cc5c(cc4OC)C(=O)N4CC(=C)C[C@H]4C=N5)c(OC)cc3C(=O)N2C1`: the growth inhibition in assay [1] (setting [7]) is 92% (active); in assay [1] (setting [8]) it was 95% (active); in assay [1] (at 50.0 µM), 98.3% (active); in assay [2] (setting [7]) it was 94% (active); in assay [2] (setting [8]) it was 97% (active); in assay [2] (at 50.0 µM), 98.7% (active). For the same compound, the growth inhibition in assay [3] (setting [7]) is 88% (active); in assay [3] (setting [8]) it was 94% (active); in assay [3] (at 50.0 µM) it was 97.7% (active); in assay [4] (setting [7]), 92% (active); in assay [4] (setting [8]) it was 97% (active); in assay [4] (at 50.0 µM) it was 98.3% (active). Further, the growth inhibition in assay [5] (setting [7]) is 86% (active); in assay [5] (setting [8]) it was 95% (active); in assay [5] (at 50.0 µM), 98.6% (active); in assay [6] (setting [7]) it was 92% (active); in assay [6] (setting [8]), 95% (active); in assay [6] (at 50.0 µM), 98.7% (active).

`O=C(/C(=C/c1ccc2c(c1)OCO2)c1ccccc1)c1ccc(OCCN2CCCC2)cc1`: the growth inhibition in assay [1] (setting [7]) is -2%; in assay [1] (setting [8]), -4%; in assay [1] (at 50.0 µM), 34.9%; in assay [2] (setting [7]) it was 3%; in assay [2] (setting [8]) it was -8%; in assay [2] (at 50.0 µM) it was 58.5%. Also, the growth inhibition in assay [3] (setting [7]) is -3%; in assay [3] (setting [8]), -16%; in assay [3] (at 50.0 µM), 31.1%; in assay [4] (setting [7]), -2%; in assay [4] (setting [8]), -8%; in assay [4] (at 50.0 µM), 12.8%. Moreover, the growth inhibition was -7% in assay [5] (setting [7]); -1% in assay [5] (setting [8]); 3.45% in assay [5] (at 50.0 µM); 5% in assay [6] (setting [7]); 19% in assay [6] (setting [8]); 7.35% in assay [6] (at 50.0 µM).

`CCCCOC(=O)c1nc(N(CC2CCCCC2)C(=O)NC)sc1NC(=O)NC`: the growth inhibition is -3% in assay [1] (setting [7]); 92% (active) in assay [1] (setting [8]); 10.5% in assay [1] (at 50.0 µM); -3% in assay [2] (setting [7]); 95% (active) in assay [2] (setting [8]); 0.85% in assay [2] (at 50.0 µM). Further, the growth inhibition was -18% in assay [3] (setting [7]); 97% (active) in assay [3] (setting [8]); 8.7% in assay [3] (at 50.0 µM); -3% in assay [4] (setting [7]); 95% (active) in assay [4] (setting [8]); 1.6% in assay [4] (at 50.0 µM). For the same compound, the growth inhibition in assay [5] (setting [7]) is 0%; in assay [5] (setting [8]), 95% (active); in assay [5] (at 50.0 µM), -1.65%; in assay [6] (setting [7]) it was 5%; in assay [6] (setting [8]), 96% (active); in assay [6] (at 50.0 µM), 29.2%.

For `CCOC(=O)C(NNc1ccccc1)C(c1ccccc1)[P+](c1ccccc1)(c1ccccc1)c1ccccc1` (stereo not given), the growth inhibition in assay [1] (setting [7]) was 78% (active); in assay [1] (setting [8]) it was 99% (active); in assay [1] (at 50.0 µM) it was 99.5% (active); in assay [2] (setting [7]), 94% (active); in assay [2] (setting [8]) it was 99% (active); in assay [2] (at 50.0 µM) it was 99.7% (active). The growth inhibition in assay [3] (setting [7]) was 85% (active); in assay [3] (setting [8]), 99% (active); in assay [3] (at 50.0 µM), 99.7% (active); in assay [4] (setting [7]) it was 59%; in assay [4] (setting [8]), 99% (active); in assay [4] (at 50.0 µM), 99.5% (active). For the same compound, the growth inhibition was 91% (active) in assay [5] (setting [7]); 99% (active) in assay [5] (setting [8]); 99.4% (active) in assay [5] (at 50.0 µM); 95% (active) in assay [6] (setting [7]); 99% (active) in assay [6] (setting [8]); 99.7% (active) in assay [6] (at 50.0 µM).

As for `CN(/N=C\c1cccc([N+](=O)[O-])c1)C(c1cccc([N+](=O)[O-])c1)N(C)/N=C/c1cccc([N+](=O)[O-])c1` (stereo not given), the growth inhibition in assay [1] (setting [7]) is -1%; in assay [1] (setting [8]), 34%; in assay [1] (at 50.0 µM), 43%; in assay [2] (setting [7]), -1%; in assay [2] (setting [8]), 45%; in assay [2] (at 50.0 µM), 48.4%. Besides, the growth inhibition in assay [3] (setting [7]) is 2%; in assay [3] (setting [8]) it was 74% (active); in assay [3] (at 50.0 µM), 68.5%; in assay [4] (setting [7]) it was 0%; in assay [4] (setting [8]) it was 17%; in assay [4] (at 50.0 µM) it was 8.75%. The growth inhibition in assay [5] (setting [7]) is -7%; in assay [5] (setting [8]) it was 16%; in assay [5] (at 50.0 µM) it was 16.5%; in assay [6] (setting [7]), 0%; in assay [6] (setting [8]), 40%; in assay [6] (at 50.0 µM), 40.6%.

Turning to `CCCCCOC(=S)SSSC(=S)OCCCCC`, the growth inhibition is -38% in assay [1] (setting [7]); 96% (active) in assay [1] (setting [8]); 8.65% in assay [1] (at 50.0 µM); 44% in assay [2] (setting [7]); 99% (active) in assay [2] (setting [8]); 4.7% in assay [2] (at 50.0 µM). Moreover, the growth inhibition was 6% in assay [3] (setting [7]); 97% (active) in assay [3] (setting [8]); 22.1% in assay [3] (at 50.0 µM); -13% in assay [4] (setting [7]); 66% in assay [4] (setting [8]); -0.1% in assay [4] (at 50.0 µM). Besides, the growth inhibition in assay [5] (setting [7]) was 0%; in assay [5] (setting [8]), 98% (active); in assay [5] (at 50.0 µM), 28.2%; in assay [6] (setting [7]) it was 16%; in assay [6] (setting [8]), 97% (active); in assay [6] (at 50.0 µM), 21.9%.
